This excerpt belongs to a sample that is enriched for hits.
MARV entry inh: qHTS for inhibitors of binding or entry into cells for Marburg Virus. Marburg virus pseudotyped entry inhibition, cell reporter. Potency, µM (titrated, usually from 37.8 µM), without a hit: at the highest dose activity change, negative = inhibition, hits mostly inhibitors. hit rate 1.8% among 300,000. AID 540276, 2011; calls by dose curve; tested in HEK293 cells; also: potency is read from the fitted curve at half-maximal effect; % is scaled to controls: 0 for no effect and ±100 for the full control effect
Shiga inhibitor: A qHTS for Small Molecule Inhibitors of Shiga Toxin; Vero cells, Shiga toxin protein synthesis inhibition reporter; inhibition, % at 38.7 µM; hit rate 9.2% among 290,000; AID 2315, 2010; in the data active = inhibition mostly above about 28%, no sharp cut-off; inactive = mostly below about 43%; also: 0% is about no effect
AMA1 RON2 block: qHTS for Inhibitors of AMA1-RON; Towards Development of Antimalarial Drug Lead: Primary Screen; AlphaScreen AMA1-biotinylated RON2 peptide binding; Potency, µM (doses to about 58.2 µM), inactives show at the highest dose activity change, negative = inhibition, hits mostly inhibitors; hit rate 0.2% among 360,000; AID 720542, 2013; active = well fitted inhibition curve with a large enough effect; inconclusive = small, poorly fitted or top-dose-only effect; inactive = no such curve, though single readings can be large or run the other way;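 also: potency is read from the fitted curve at half-maximal effect; 0% = vehicle wells and -100% = peptide control; nearly all actives have a fitted effect of over 45% in size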
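AMA1 (3D7) with his tag at 25 nM final met compounds first, then biotinylated RON2 peptide at 25 nM; detection used donor plus acceptor beads, 10 µg/mL apiece, read by AlphaScreen after 30 min at room temperature.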
LASV entry inh: qHTS for Inhibitors of binding or entry into cells for Lassa Virus. Potency, µM (series often up to 37.9 µM), inactives show at the highest dose activity change, negative = inhibition, usual class: inhibitors. hit rate 1.2% among 300,000. Lassa virus pseudotype entry inhibition, cell reporter. AID 540256, 2011; calls by dose curve; tested in HEK293 cells; also: potency is read from the fitted curve at half-maximal effect; % is scaled to controls: 0 for no effect and ±100 for the full control effect; nearly all actives have a fitted effect of over 50% in size
Cycloheximide cs: Cycloheximide Counterscreen for Small Molecule Inhibitors of Shiga Toxin. max response, %. hit rate 12% among 300,000. cell reporter, cycloheximide protein synthesis inhibition counterscreen; in the data active = max response mostly above about 13%, no sharp cut-off; inactive = mostly below about 14%; also: read at 38.3 µM for the half of the compounds with a filed dose; 0% is about no effect
An asterisk follows results filed as active; ? = inconclusive; . = no result shown; + = active, no number; [ ] = dose if it differs, or a comment.

SMILES | MARV entry inh | Shiga inhibitor | AMA1 RON2 block | LASV entry inh | Cycloheximide cs
O=C(Cn1ncc2c3ccccc3n(Cc3cccc(Cl)c3)c2c1=O)NCCCN1CCCCC1 | 8%[46.1 µM] | . | . | 26%[46.1 µM] | .
CCS(=O)(=O)c1nc(S(=O)(=O)c2ccc(C)cc2)c(NCc2ccccc2Cl)s1 | ? | . | . | -16%[46.1 µM] | .
C/C(=N\Nc1ccc(F)cc1F)c1ccc(N2CCOCC2)cc1 | . | 16 | -5% | . | 24*
CCC(C)c1ccc(NC(=S)Nc2ccc(OC)c(OC)c2)cc1 (stereo unspecified) | 0% | 15 | -8% | -20% | 5
COc1ccccc1CNCc1cccc(Oc2ccccc2)c1 | 11µM* | 12 | -4% | -15%[46.1 µM] | 7
CCc1ccc(NC(=O)CC2C(=O)N(c3ccc(Cl)cc3)C(=O)N2C2CCCC2)cc1 (stereo unspecified) | . | 6 | . | ? | 19
Cc1cnc(NC(=O)Nc2ccc(Cl)cc2)s1 | . | 153* | 2% | . | 57*
COc1ccc2[nH]c(C(=O)NCCN3CCCCC3)cc2c1 | 0%[46.1 µM] | -15 | -24% | 5% | -2
Cc1nc2ccccc2nc(C)c1=NOCc1ccc(C#N)cc1 | ? | 66* | -14% | -2% | 29*
COc1ccc(NC(=O)Nc2cccs2)cc1OC | 19% | 37 | -1% | 8% | 13
CCn1c(CNC(=O)c2ccccc2F)cc2cc(C)ccc21 | 14% | 13 | -6% | 6% | 15*
CCn1c(NCc2cc(OC)ccc2OC)nc2ccccc21 | -9% | 69* | -5% | -21% | 30*
COc1cc(C(=O)OCC(=O)N2CCC(C)CC2)cc2c1OCCO2 | . | . | -2% | . | .
O=C(Nc1cc(S(=O)(=O)N2CCCC2)ccc1OCC(F)(F)F)c1ccncc1 | . | . | 11% | . | .
CC(=O)c1c(C)[nH]c(C(=O)Nc2ccccn2)c1C | -22%[46.1 µM] | 52* | 2% | -20%[46.1 µM] | 44*
O=C(CNC(=O)c1ccccc1)N/N=C/c1cccs1 | 2%[46.1 µM] | 30 | -3% | -4%[46.1 µM] | -1
CCOc1ccccc1C(=O)Nc1ccc2nc3n(c(=O)c2c1)CCCCC3 | . | 10 | -2% | . | -2
O=C1CCN(Cc2ccccc2)CCN1CCOc1ccccc1 | . | 76* | 0% | . | 42*
CC(C)C(=O)OCC(=O)Nc1ccc(N=Nc2ccccc2)cc1 | ? | 46* | ? | ? | 31*
Cc1cccc(-c2nc3ccccc3c(=O)[nH]2)c1 | . | 73* | -9% | . | 23*
COc1cc2c(cc1OC)C(COc1cc(C)cc(C)c1)N(C(=O)C(C)(C)C)CC2 (stereo unspecified) | . | . | . | -3%[46.1 µM] | .
CC(C)COC(=O)c1ccc(NC(=O)C2C3CCC(C3)C2C(=O)O)cc1 (stereo unspecified) | -5%[46.1 µM] | 74* | -3% | -16% | 62*
Cc1cc(C)c(C)c(S(=O)(=O)N2CCN(C(=O)c3ccccn3)CC2)c1C | . | . | -7% | . | .
Cc1ccc(S(=O)(=O)c2nnn3c2nc(NC(C)C)c2sccc23)cc1 | . | . | . | -18%[46.1 µM] | .
COc1ccc(Cl)cc1NC(=O)C1CCCN(c2ncnc3c2nc2n3CCCCC2)C1 (stereo unspecified) | 0%[46.1 µM] | -12 | 1% | -2%[46.1 µM] | -1
SMILES | MARV entry inh | Shiga inhibitor | AMA1 RON2 block | LASV entry inh | Cycloheximide cs
CCCCc1ccc(NC(=O)C2CCCC2)cc1 | ? | . | 0% | ? | .
N/C(=N\OC(=O)COc1ccccc1Cl)c1ccccn1 | ? | 65* | 36% | 7.3µM* | 45*
Cn1c2ccccc2c2nnc(SCCN3CCOCC3)nc21 | . | 30 | 8% | . | 16*
COc1cccc(-c2n[nH]c3c2CCC3)c1 | -25%[46.1 µM] | 52 | 16% | 20%[46.1 µM] | 22*
C=CCN1CN(S(=O)(=O)c2cccc(Cl)c2)c2nc3ccccc3nc21 | . | 16 | -2% | . | 20*
O=C(NCCc1c[nH]c2ccccc12)c1cnccn1 | ? | 38* | -6% | -4%[46.1 µM] | 23
Cc1nn(Cc2ccccc2)c(C)c1NC(=O)CCCn1nc(C)c([N+](=O)[O-])c1C | 1% | -13 | 17% | ? | -1
CCCN1CCN(CCNC(=O)Nc2cc(Cl)c(OC)cc2OC)CC1 | -29%[46.1 µM] | . | . | -2%[46.1 µM] | .
CSc1nc2sc(-c3ccccc3)cc2c(=O)n1N | -15% | 48 | -1% | ? | 22*
S=C(Nc1ccc(Cl)c(Cl)c1)NC1CCCCC1 | ? | + | 59% | -19% | 56*
O=C(CCC1N=C2c3ccccc3N=C(SCC(=O)Nc3cccc(Cl)c3)N2C1=O)NCc1ccco1 (stereo unspecified) | 0%[46.1 µM] | . | . | 13%[46.1 µM] | .
CCc1ccc(OCC(=O)Nc2ncn[nH]2)c(Br)c1 | ? | . | . | -21%[46.1 µM] | .
Cc1ccc(OCCCCN2CCCC(C)C2)c([N+](=O)[O-])c1 (stereo unspecified) | ? | 32 | 0% | -11% | -2
CC(C)(C)NC(=O)C1c2ccccc2OCC(=O)N1CCc1ccccc1 (stereo unspecified) | . | . | 4% | . | .
COC(=O)c1ccc(COc2ccc(C(=O)c3ccccc3)cc2)o1 | 8% | 2 | -4% | -17% | 1
CCNC(=O)COC(=O)c1cc(C)n(-c2ccccc2)c1C | 4%[46.1 µM] | 62* | 7% | 5%[46.1 µM] | 41*
COc1cccc(OCc2cc(C(=O)N3CCN(c4ccccc4O)CC3)no2)c1 | 4%[46.1 µM] | 107* | -7% | ? | 50*
COc1ccc(-c2noc(-c3ccc(N4CCCC4)c([N+](=O)[O-])c3)n2)cc1 | 10%[46.1 µM] | . | . | 16%[46.1 µM] | .
Cc1cc(N2CCOCC2)nc2ccc(NC(=S)N3CCCCC3C)cc12 (stereo unspecified) | 2.8µM* | 19 | 6% | ? | 31*
Cc1ccc2oc(=O)c3cc(C(=O)NCCCOC(C)C)sc3c2c1 | -20%[46.1 µM] | . | . | 3%[46.1 µM] | .
CCC(C)N1C(=O)S/C(=C/c2ccc(N3CCOCC3)cc2C)C1=O (stereo unspecified) | -1%[46.1 µM] | 87* | ? | ? | 56*
Cc1ccccc1-n1c(C)cc(/C=C(\C#N)C(=O)NCC2CCCO2)c1C (stereo unspecified) | -40% | 123* | 3% | 15µM* | 65*
COc1ccccc1NC(=O)CSc1oc(-c2ccc(F)cc2)nc1S(=O)(=O)c1ccc(Br)cc1 | 4%[46.1 µM] | . | . | 10%[46.1 µM] | .
COc1cc(C(=O)NCCSc2c(-c3ccccc3)[nH]c3ccccc23)cc(OC)c1OC | ? | . | . | -28%[46.1 µM] | .
O=C(C[C@@H]1C/C=C\CC[C@H](Cc2ccc(F)cc2)C(=O)OC[C@@H]2CCCN2C1=O)NCCO | . | . | -6% | . | .
Cc1ccc(NC(=O)NCCCN2CCCC2=O)cc1 | 19% | 30 | 7% | 15% | 14*
O=C(COc1cccc(Br)c1)N/N=C1\CCCc2ccccc21 | -1%[46.1 µM] | 13 | 14% | 4% | -4
O=C(CCC1CCCN(C(=O)C2(c3ccccc3)CC2)C1)N1CCN(c2ccccn2)CC1 (stereo unspecified) | ? | 42 | -1% | ? | 20*
